Experimental data reported in ChEMBL document CHEMBL1961873, “Compounds: GSK PKIS; Assays: Nanosyn kinase panel” (2012).
Where “and” joins values, the source holds several entries; their conditions need not be identical. Identical values can stand only once.

Key:
[1] = biological target: RAF proto-oncogene serine/threonine-protein kinase (Homo sapiens) (UniProt P04049); conditions: at 1 µM;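 note: values are the mean percent inhibition of CRAF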
[2] = biological target: T1, Interleukin-1 receptor-associated kinase 4 (Homo sapiens) (UniProt Q9NWZ3); conditions: at 0.1 µM
T1 sequence (whole entry): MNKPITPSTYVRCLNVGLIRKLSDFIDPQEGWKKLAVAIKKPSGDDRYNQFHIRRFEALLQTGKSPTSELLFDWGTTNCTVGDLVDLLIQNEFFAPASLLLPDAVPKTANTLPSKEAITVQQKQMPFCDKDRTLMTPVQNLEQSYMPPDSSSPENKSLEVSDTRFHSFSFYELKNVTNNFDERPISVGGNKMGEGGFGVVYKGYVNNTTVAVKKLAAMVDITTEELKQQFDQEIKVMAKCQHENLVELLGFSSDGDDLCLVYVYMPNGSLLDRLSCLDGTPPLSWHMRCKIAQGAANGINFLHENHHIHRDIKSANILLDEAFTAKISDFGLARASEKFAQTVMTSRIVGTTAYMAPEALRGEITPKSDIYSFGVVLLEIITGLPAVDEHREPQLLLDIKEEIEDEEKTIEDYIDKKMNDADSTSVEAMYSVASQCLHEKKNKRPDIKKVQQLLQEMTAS

[3] = biological target: T1, Interleukin-1 receptor-associated kinase 4 (Homo sapiens); conditions: at 1 µM
[4] = biological target: Leucine-rich repeat serine/threonine-protein kinase 2 (Homo sapiens) (UniProt Q5S007); conditions: at 0.1 µM
Leucine-rich repeat serine/threonine-protein kinase 2 (Homo sapiens), sequence (Q5S007 whole entry): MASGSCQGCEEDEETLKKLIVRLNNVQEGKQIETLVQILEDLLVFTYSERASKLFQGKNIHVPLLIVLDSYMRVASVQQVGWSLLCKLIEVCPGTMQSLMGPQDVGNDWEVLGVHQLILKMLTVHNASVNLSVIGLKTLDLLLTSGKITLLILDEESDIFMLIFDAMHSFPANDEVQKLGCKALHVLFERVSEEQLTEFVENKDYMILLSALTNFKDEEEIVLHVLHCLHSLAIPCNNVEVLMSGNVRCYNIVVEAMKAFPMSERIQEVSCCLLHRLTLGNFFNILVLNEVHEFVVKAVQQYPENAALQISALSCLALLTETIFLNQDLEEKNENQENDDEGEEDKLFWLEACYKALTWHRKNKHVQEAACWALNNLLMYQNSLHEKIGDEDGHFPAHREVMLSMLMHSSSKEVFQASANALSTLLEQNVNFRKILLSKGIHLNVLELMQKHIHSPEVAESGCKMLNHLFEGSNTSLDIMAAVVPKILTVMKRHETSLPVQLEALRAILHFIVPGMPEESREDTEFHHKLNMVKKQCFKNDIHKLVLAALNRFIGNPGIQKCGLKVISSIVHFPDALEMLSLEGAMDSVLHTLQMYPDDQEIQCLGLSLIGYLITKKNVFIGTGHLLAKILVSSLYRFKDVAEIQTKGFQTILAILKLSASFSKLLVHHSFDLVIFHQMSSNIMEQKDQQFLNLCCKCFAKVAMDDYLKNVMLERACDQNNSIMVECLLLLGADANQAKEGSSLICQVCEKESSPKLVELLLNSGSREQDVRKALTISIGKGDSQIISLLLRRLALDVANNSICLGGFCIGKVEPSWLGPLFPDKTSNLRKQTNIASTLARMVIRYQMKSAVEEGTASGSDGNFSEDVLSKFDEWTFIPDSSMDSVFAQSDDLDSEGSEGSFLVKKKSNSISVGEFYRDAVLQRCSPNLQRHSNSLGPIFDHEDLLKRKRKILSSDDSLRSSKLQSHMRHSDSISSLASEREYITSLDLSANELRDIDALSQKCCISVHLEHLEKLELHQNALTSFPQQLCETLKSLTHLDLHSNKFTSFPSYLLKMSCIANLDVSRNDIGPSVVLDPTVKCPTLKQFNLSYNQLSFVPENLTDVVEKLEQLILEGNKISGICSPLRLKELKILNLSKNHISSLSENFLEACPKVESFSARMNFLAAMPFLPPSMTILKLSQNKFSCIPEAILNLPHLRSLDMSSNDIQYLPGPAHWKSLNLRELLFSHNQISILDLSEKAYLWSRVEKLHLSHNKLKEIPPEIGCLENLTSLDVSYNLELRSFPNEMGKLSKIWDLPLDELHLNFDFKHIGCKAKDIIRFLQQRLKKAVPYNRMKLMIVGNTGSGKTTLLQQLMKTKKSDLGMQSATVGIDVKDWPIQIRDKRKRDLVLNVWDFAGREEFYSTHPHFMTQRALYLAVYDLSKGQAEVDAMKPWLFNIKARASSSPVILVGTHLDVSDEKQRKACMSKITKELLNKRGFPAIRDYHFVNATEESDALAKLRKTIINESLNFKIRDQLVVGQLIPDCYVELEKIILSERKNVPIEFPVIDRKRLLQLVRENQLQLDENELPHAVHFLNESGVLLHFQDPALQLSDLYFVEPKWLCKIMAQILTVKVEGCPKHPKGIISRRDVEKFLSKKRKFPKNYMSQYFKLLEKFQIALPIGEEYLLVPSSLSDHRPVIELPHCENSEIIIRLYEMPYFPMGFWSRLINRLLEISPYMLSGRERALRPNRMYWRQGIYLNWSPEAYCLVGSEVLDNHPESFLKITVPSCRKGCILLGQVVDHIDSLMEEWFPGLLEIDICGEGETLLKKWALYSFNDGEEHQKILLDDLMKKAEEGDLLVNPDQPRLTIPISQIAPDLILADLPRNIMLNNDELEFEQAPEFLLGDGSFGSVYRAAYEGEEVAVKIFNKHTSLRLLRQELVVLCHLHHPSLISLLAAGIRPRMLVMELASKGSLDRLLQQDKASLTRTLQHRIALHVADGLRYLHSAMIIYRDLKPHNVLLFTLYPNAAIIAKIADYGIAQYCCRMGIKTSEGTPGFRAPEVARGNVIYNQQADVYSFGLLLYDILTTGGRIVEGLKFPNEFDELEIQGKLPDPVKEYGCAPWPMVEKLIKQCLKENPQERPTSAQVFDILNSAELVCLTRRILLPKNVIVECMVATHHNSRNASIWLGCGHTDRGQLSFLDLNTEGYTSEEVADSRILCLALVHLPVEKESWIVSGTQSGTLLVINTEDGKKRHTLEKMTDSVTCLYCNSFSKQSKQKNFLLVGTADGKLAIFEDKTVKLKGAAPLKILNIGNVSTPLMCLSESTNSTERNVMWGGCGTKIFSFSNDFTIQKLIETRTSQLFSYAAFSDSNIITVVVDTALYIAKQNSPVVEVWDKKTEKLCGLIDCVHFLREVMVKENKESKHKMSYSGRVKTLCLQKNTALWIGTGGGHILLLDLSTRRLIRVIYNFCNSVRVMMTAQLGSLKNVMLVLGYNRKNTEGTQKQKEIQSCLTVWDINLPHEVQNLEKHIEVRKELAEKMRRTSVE

[5] = biological target: Leucine-rich repeat serine/threonine-protein kinase 2 (Homo sapiens) (UniProt Q5S007); conditions: at 1 µM
[6] = test system: Leucine-rich repeat serine/threonine-protein kinase 2 (Homo sapiens), Q5S007 [G2019S]; conditions: at 0.1 µM
Leucine-rich repeat serine/threonine-protein kinase 2 (Homo sapiens), Q5S007 [G2019S], sequence (Q5S007 whole entry G2019S): as the sequence (Q5S007 whole entry) above, with G2019S counted along it

[7] = test system: Leucine-rich repeat serine/threonine-protein kinase 2 (Homo sapiens), Q5S007 [G2019S]; conditions: at 1 µM

RAF proto-oncogene serine/threonine-protein kinase (Homo sapiens), sequence (P04049 whole entry): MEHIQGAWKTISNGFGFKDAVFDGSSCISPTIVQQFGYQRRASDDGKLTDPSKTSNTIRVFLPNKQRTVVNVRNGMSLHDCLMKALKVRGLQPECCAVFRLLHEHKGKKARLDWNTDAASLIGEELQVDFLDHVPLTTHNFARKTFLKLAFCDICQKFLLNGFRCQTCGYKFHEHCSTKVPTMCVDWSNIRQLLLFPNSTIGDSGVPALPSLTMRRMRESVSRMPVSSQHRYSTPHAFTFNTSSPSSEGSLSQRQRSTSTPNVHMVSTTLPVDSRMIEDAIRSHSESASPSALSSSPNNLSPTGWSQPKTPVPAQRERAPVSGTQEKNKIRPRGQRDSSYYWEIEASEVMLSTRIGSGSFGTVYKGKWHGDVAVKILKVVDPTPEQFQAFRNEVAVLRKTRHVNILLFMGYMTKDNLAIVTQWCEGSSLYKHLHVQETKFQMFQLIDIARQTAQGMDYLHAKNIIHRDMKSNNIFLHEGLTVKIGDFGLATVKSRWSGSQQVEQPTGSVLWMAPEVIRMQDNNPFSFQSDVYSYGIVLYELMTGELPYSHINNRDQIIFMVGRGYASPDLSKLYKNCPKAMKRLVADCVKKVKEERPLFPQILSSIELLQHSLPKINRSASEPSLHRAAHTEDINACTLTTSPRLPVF

COC(=O)Nc1nc2ccc(Oc3ccc(NC(=O)Nc4cc(C(F)(F)F)ccc4F)cc3)cc2s1
inhibition [1]: 60.1%
inhibition [2]: 1.94%
inhibition [3]: 0.25%
inhibition [4]: 17.4%
inhibition [5]: 48.5%
inhibition [6]: 9.18%
inhibition [7]: 37.8%

CCS(=O)(=O)c1ccc(OC)c(Nc2ncc(-c3cccc(C(C)=O)c3)o2)c1
inhibition [1]: 8.87%
inhibition [2]: -3.46%
inhibition [3]: 1.19%
inhibition [4]: 0.47%
inhibition [5]: 4.65%
inhibition [6]: 2.77%
inhibition [7]: 11.8%

COc1c(C(N)=O)cc(-c2ccc(Cl)cc2)cc1-c1ccc(S(N)(=O)=O)cc1
inhibition [1]: 1.44%
inhibition [2]: 1.96%
inhibition [3]: 1.85%
inhibition [4]: -0.34%
inhibition [5]: 6.11%
inhibition [6]: 3.53%
inhibition [7]: 9.4%

NS(=O)(=O)c1ccc(N/N=C2\C(=O)Nc3cccc(CCc4ccncc4)c32)cc1
inhibition [1]: -2.61%
inhibition [2]: -0.38%
inhibition [3]: 0.01%
inhibition [4]: 6.21%
inhibition [5]: 9.58%
inhibition [6]: 8.14%
inhibition [7]: 12.9%

CNC(=O)c1cncc(/C=C/c2ccccc2C)c1
inhibition [1]: -2.68%
inhibition [2]: -0.44%
inhibition [3]: 2%
inhibition [4]: 3.81%
inhibition [5]: 6.67%
inhibition [6]: 4.65%
inhibition [7]: 9.68%

COc1cccc(-n2ncc3c(N/N=C/c4ccc(C(=O)NCCN(C)C)cc4)ncnc32)c1
inhibition [1]: 1.13%
inhibition [2]: -3.06%
inhibition [3]: 1.87%
inhibition [4]: 8.48%
inhibition [5]: 17.2%
inhibition [6]: 12.5%
inhibition [7]: 49.6%

CCN1CCC(C(=O)Nc2n[nH]c3nnc(-c4cccc(F)c4F)cc23)CC1
inhibition [1]: -2.59%
inhibition [2]: 0.27%
inhibition [3]: 0.13%
inhibition [4]: 1.99%
inhibition [5]: 3.27%
inhibition [6]: 2.15%
inhibition [7]: 1.7%

OCCCNc1nccc(-c2c(-c3ccc(F)cc3)nn3cc(C(F)(F)F)ccc23)n1
inhibition [1]: -7.33%
inhibition [2]: -1.58%
inhibition [3]: 1.48%
inhibition [4]: 5.02%
inhibition [5]: 7.46%
inhibition [6]: 2.62%
inhibition [7]: 7.85%

COc1ccc2ncn(-c3cc(O[C@H](C)c4ccccc4C(F)(F)F)c(C(N)=O)s3)c2c1
inhibition [1]: 0.1%
inhibition [2]: 1.48%
inhibition [3]: 0.87%
inhibition [4]: 4.72%
inhibition [5]: 15.9%
inhibition [6]: 5.16%
inhibition [7]: 31%

COc1ccc(Nc2ncc(-c3ccccc3)o2)cc1OC
inhibition [1]: 3.96%
inhibition [2]: 2.27%
inhibition [3]: 2.28%
inhibition [4]: 1.05%
inhibition [5]: 13.2%
inhibition [6]: 3.5%
inhibition [7]: 22.9%

NC(=O)c1ccc2c(-c3ccnc(NCCCO)n3)c(-c3ccc(F)cc3)nn2c1
inhibition [1]: -4.3%
inhibition [2]: 1.46%
inhibition [3]: 2.22%
inhibition [4]: 5.47%
inhibition [5]: 7.44%
inhibition [6]: 6.54%
inhibition [7]: 9.18%

Nc1nccc(-c2c(-c3ccc(F)cc3)ncn2C2CCNCC2)n1
inhibition [1]: 8.14% and -2.89%
inhibition [2]: 3.05% and 0.88%
inhibition [3]: -1.58% and -0.23%
inhibition [4]: -1.76% and 1.62%
inhibition [5]: 3.33% and 3.21%
inhibition [6]: 0.34% and 3.78%
inhibition [7]: 4.42% and 3.38%

CNC(=O)c1sc(-n2cnc3cc(OC)c(OC)cc32)cc1OCc1ccccc1C(F)(F)F
inhibition [1]: 0.72%
inhibition [2]: 2.12%
inhibition [3]: 1.97%
inhibition [4]: 2.86%
inhibition [5]: 9.7%
inhibition [6]: 3.5%
inhibition [7]: 7.21%

CN(c1ccc(NC(=O)NCCN2CCOCC2)cc1)c1ccnc(Nc2ccc(CS(C)(=O)=O)cc2)n1
inhibition [1]: 7.58%
inhibition [2]: -5.94%
inhibition [3]: 1.07%
inhibition [4]: 2.79%
inhibition [5]: 9.85%
inhibition [6]: 2.66%
inhibition [7]: 14.7%

CCCNc1cccc(-n2ncc3c(N/N=C/c4ccncc4)ncnc32)c1
inhibition [1]: -3.81%
inhibition [2]: 2.03%
inhibition [3]: 0.71%
inhibition [4]: 3.27%
inhibition [5]: 12.2%
inhibition [6]: 5.55%
inhibition [7]: 37.8%

FC(F)(F)CNc1nccc(-c2cnn3ncccc23)n1
inhibition [1]: -1%
inhibition [2]: 0.77%
inhibition [3]: 1.21%
inhibition [4]: 3.07%
inhibition [5]: 8.2%
inhibition [6]: 5.03%
inhibition [7]: 9.11%

CN1CCN(Cc2ccc(-c3cc4ncnc(Nc5ccc(OCc6cccc(F)c6)c(Cl)c5)c4s3)o2)CC1
inhibition [1]: -2.88% and 11.7%
inhibition [2]: 0.28% and 1.52%
inhibition [3]: 0.56% and 2.95%
inhibition [4]: 2.03% and 2.75%
inhibition [5]: 6.29% and 5.13%
inhibition [6]: 4.59% and 4.9%
inhibition [7]: 7.45% and 5.92%

CN(C)CCNC(=O)Nc1ccc(N(C)c2ccnc(Nc3ccc(CS(C)(=O)=O)cc3)n2)cc1
inhibition [1]: -0.82%
inhibition [2]: -4.3%
inhibition [3]: 2.15%
inhibition [4]: 4.46%
inhibition [5]: 11.5%
inhibition [6]: 6.1%
inhibition [7]: 23%

N#Cc1ccc2c(-c3ccnc(NC4CC4)n3)c(-c3ccc(F)cc3)nn2c1
inhibition [1]: -2.54%
inhibition [2]: 0.03%
inhibition [3]: -0.5%
inhibition [4]: 2.1%
inhibition [5]: -2.22%
inhibition [6]: 1.24%
inhibition [7]: -0.08%

COc1ccccc1-c1cc(/C=C2\C(=O)Nc3ncc(Br)cc32)cc(Br)c1O
inhibition [1]: -9.49%
inhibition [2]: 2.4%
inhibition [3]: 1.85%
inhibition [4]: 7.41%
inhibition [5]: 17.6%
inhibition [6]: 13.5%
inhibition [7]: 55.3%

CCOc1ccc2c(-c3ccnc(Nc4cc(OC)cc(C(F)(F)F)c4)n3)cnn2n1
inhibition [1]: -1.65%
inhibition [2]: -3.8%
inhibition [3]: 0.63%
inhibition [4]: 1.55%
inhibition [5]: 5.25%
inhibition [6]: 3.62%
inhibition [7]: 12.8%

CC1=C(C(=O)Nc2ccc3[nH]ncc3c2)C(c2ccc(F)cc2)N=C(c2ccc(C(F)(F)F)nc2)N1 (configuration not stated)
inhibition [1]: -4.26%
inhibition [2]: -2.11%
inhibition [3]: 0.95%
inhibition [4]: 2.81%
inhibition [5]: 7.24%
inhibition [6]: 5.04%
inhibition [7]: 26%

NS(=O)(=O)c1ccc(N/N=C2\C(=O)Nc3ccc(C(=O)NCc4ccncc4)cc32)cc1
inhibition [1]: -3.37%
inhibition [2]: -2.46%
inhibition [3]: 1.57%
inhibition [4]: 5.05%
inhibition [5]: 11.6%
inhibition [6]: 6.07%
inhibition [7]: 30.8%

COc1cc(N2CCN(C(C)C)CC2)ccc1Nc1nc(Nc2cccc3ncccc23)c2cc[nH]c2n1
inhibition [1]: 10.1%
inhibition [2]: 5.39%
inhibition [3]: -0.29%
inhibition [4]: 13%
inhibition [5]: 23.2%
inhibition [6]: 24.5%
inhibition [7]: 63%

O=C1Nc2ccccc2/C1=C1\CCc2cc(O)ccc21
inhibition [1]: -4.27%
inhibition [2]: 0.67%
inhibition [3]: 5.31%
inhibition [4]: 17.6%
inhibition [5]: 66.3%
inhibition [6]: 22.1%
inhibition [7]: 63.6%

Nc1ncnc2occ(-c3ccc(NC(=O)Nc4cc(C(F)(F)F)ccc4F)cc3)c12
inhibition [1]: -6.08% and -5.86%
inhibition [2]: -1.81% and -1.2%
inhibition [3]: 1.77% and -0.37%
inhibition [4]: 13.6% and 6.55%
inhibition [5]: 18.1% and 19.4%
inhibition [6]: 8.38% and 6.37%
inhibition [7]: 35.4% and 28.6%

O=C(O[C@H]1CN[C@H](C#Cc2cc3ncnc(Nc4ccc5c(cnn5Cc5ccccc5)c4)c3s2)C1)N1CCOCC1
inhibition [1]: -1.71%
inhibition [2]: -1.41%
inhibition [3]: -0.48%
inhibition [4]: 1.16%
inhibition [5]: 4.4%
inhibition [6]: 3.12%
inhibition [7]: 4.15%

N#Cc1cccc(Nc2ncc(-c3ccccc3)o2)c1
inhibition [1]: -0.15%
inhibition [2]: 2.82%
inhibition [3]: 0.78%
inhibition [4]: 1.01%
inhibition [5]: 2.11%
inhibition [6]: 1.64%
inhibition [7]: 4.25%

CC(C)c1ccc(-c2cc(-c3c[nH]nc3-c3ccccn3)ccn2)cc1
inhibition [1]: 1.4%
inhibition [2]: 1.27%
inhibition [3]: 0.36%
inhibition [4]: 2.9%
inhibition [5]: 4.8%
inhibition [6]: 1.2%
inhibition [7]: 7.15%

Cn1c(-c2nonc2N)nc2cnccc21
inhibition [1]: 8.87%
inhibition [2]: 3.47%
inhibition [3]: 1.21%
inhibition [4]: 2.89%
inhibition [5]: 10.6%
inhibition [6]: 4.16%
inhibition [7]: 20.5%

COc1cc(N2CCN(C(C)C)CC2)ccc1Nc1nc(Nc2cccc(F)c2C(=O)O)c2cc[nH]c2n1
inhibition [1]: 0.19%
inhibition [2]: 2.04%
inhibition [3]: 2.25%
inhibition [4]: 6.61%
inhibition [5]: 16.3%
inhibition [6]: 19%
inhibition [7]: 59.3%
